PubChem BioAssay (NCATS)
Results filed as inconclusive are left out. Activity calls are given as the source filed them. Unless noted, the call rests on the fitted dose curve; in most records, active means well fitted curve in either direction with a large enough effect (not every such curve was filed as active); inconclusive means small, poorly fitted or top-dose-only effect, or another doubt; inactive means flat fitted curve, though single readings scatter.

How the values were obtained:
[1] = molecular target: Lysosomal acid glucosylceramidase (Homo sapiens) (UniProt P04062); test: Glucocerebrosidase-p2 (AID 348; in the data active means potency below about 10 µM; further: potency means the concentration at half of the fitted maximal effect); conditions: purified GBA, blue fluorogenic substrate, 40 min
Chain of Lysosomal acid glucosylceramidase (Homo sapiens) (P04062 whole entry, looked up): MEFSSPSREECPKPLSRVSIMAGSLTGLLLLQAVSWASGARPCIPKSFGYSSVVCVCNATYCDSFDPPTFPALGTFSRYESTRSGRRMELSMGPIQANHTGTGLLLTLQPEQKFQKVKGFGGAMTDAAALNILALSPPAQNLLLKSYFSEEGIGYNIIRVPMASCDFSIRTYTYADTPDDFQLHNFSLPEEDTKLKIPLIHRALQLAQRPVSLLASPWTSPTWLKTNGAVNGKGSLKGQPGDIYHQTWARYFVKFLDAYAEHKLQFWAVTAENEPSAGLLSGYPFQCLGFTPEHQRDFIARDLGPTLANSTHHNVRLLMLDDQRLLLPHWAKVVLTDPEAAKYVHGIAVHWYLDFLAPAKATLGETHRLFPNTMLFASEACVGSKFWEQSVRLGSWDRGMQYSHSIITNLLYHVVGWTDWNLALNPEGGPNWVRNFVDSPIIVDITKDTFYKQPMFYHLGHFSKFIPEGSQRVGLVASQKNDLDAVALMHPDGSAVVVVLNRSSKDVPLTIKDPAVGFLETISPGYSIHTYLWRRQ
Method in brief: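 Normal human glucocerebrosidase (0.2 nM) with blue fluorogenic substrate (80 uM final) in citrate/phosphate pH 5.9 with 10mM sodium taurocholate, 0.01% tween-20; 40 min RT, NaOH/glycine stop; fluorescence Ex 365/Em 440; AC50 from a titration from 0.6 nM upwards.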

[2] = AP1 Signaling Pathway (AID 357); conditions: ME-180 AP-1-bla reporter, EGF-induced, beta-lactamase ratio, 5 h; at 7.69 µM (top of the series) unless noted;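 further: ME-180 reporter cells stimulated with EGF at its EC50 level; on the % scale 0 is the no-effect control and ±100 the full control effect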
Method in brief: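 Beta-lactamase reporter under AP-1 response element, ME-180 background. Stimulus: EC50 EGF. Compound exposure 5 h, 37 °C. Detection: CCF4, 2.5 h RT, 460/530 nm. Values: AC50 from titration.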

[3] = molecular target: Cytochrome P450 1A2 (Homo sapiens) (UniProt P05177); test: p450-cyp1a2 (AID 410; calls by dose curve; further: potency means the concentration at half of the fitted maximal effect;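 on activity change, negative = inhibition: -100% = full effect of reference inhibitor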); conditions: recombinant CYP1A2, luciferin-ME demethylation, luminescence; series mostly up to 11.4 µM
Chain of Cytochrome P450 1A2 (Homo sapiens) (P05177 whole entry, looked up): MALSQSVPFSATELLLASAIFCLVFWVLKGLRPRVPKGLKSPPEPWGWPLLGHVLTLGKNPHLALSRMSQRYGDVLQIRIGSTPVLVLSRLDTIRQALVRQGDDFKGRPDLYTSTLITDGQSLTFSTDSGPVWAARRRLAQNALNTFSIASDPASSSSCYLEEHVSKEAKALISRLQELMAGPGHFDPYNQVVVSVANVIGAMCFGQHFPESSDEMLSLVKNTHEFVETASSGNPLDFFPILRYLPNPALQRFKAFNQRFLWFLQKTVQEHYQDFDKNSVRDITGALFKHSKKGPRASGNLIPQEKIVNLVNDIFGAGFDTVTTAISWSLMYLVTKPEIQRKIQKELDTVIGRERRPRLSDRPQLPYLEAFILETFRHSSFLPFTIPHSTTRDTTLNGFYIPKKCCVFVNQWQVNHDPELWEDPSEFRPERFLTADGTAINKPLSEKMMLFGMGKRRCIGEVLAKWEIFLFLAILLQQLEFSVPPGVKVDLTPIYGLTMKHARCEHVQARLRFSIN
Method in brief: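 Luminescent demethylation readout: Luciferin-ME (100uM, equal to Km) turned over by 20nM CYP1A2 for 60 min at room temperature after NADPH regeneration addition, following 10 min compound preincubation. Normalization used 57 uM furafylline as full inhibition.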

[4] = NFAT Signaling Pathway (AID 444); conditions: Jurkat NFAT-bla M1, carbachol, beta-lactamase ratio, 5 h; at 7.69 µM (top of the series) unless noted;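 further: carbachol stimulus at about its EC50 of 1 µM final; on the % scale 0 is the no-effect control and ±100 the full control effect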
Method in brief: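 Jurkat cells with NFAT-driven β-lactamase reporter and co-expressed M1 receptor, stimulated with carbachol (final 1 uM, ~EC50), compound titration, 5 h at 37 °C. CCF4 loaded 1 h at RT; 460/530 nm ratio gave %activity and AC50.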

[5] = Stat Signaling Pathway (AID 446); conditions: ME-180 SIE beta-lactamase reporter, IL-6 stimulated, 5 h; at 7.69 µM (top of the series) unless noted;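 further: ME-180 cervical cancer cells given 40 pM IL-6 alongside compound; SIE-controlled beta-lactamase reporter measured as 460/530 nm FRET emission ratio; on the % scale 0 is the no-effect control and ±100 the full control effect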
Method in brief: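 Overnight-plated ME-180 cells bearing a STAT Inducible Element beta-lactamase reporter; 5 h co-exposure to compound and 40 pM IL-6; values normalized to 300 pM IL-6 and 125 nM JAK inhibitor controls.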

[6] = molecular target: Glucocorticoid receptor (Homo sapiens) (UniProt P04150); test: GR-GFP Redistribution (AID 450;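 active means compounds whose dose series gives a full or clear partial fitted curve of increased nuclear translocation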; further: potency means the concentration at half of the fitted maximal effect); conditions: U2OS GR-GFP nuclear translocation, laser cytometry, 2 h
Chain of Glucocorticoid receptor (Homo sapiens) (P04150 whole entry, looked up, the tested form may be a part): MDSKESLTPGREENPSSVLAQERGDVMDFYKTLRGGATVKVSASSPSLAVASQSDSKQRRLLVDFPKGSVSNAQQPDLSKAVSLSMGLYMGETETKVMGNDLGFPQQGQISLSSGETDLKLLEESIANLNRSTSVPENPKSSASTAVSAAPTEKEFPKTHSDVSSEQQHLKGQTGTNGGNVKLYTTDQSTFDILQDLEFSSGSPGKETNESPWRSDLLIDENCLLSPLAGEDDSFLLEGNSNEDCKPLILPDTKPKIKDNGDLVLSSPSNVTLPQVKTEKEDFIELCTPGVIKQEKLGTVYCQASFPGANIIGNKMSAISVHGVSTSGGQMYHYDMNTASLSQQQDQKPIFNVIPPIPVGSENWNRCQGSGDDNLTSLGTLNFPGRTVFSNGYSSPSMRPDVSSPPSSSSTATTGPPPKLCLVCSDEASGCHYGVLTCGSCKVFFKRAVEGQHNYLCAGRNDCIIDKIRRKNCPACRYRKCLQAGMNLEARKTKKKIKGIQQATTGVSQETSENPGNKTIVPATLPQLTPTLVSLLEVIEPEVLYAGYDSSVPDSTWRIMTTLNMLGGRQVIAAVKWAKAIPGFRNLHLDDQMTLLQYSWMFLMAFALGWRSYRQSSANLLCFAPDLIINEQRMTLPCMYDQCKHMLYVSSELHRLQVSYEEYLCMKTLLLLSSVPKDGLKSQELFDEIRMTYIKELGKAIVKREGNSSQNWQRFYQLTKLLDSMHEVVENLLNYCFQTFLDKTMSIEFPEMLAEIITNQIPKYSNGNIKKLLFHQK

[7] = molecular target: Glucocorticoid receptor (Homo sapiens) (UniProt P04150); test: GR-EFC Redistribution (AID 451; calls by dose curve; further: potency means the concentration at half of the fitted maximal effect); conditions: CHO-K1 GR-EFC translocation, beta-gal luminescence, 2 h
Method in brief: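 CHO-K1 cells expressing nuclear EA and GR-ED fragments of b-gal; compounds titrated up to 46 uM final, 2 h at 37 C. GR nuclear translocation read as complemented b-gal luminescence after 1 h RT detection.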

[8] = molecular target: Mitogen-activated protein kinase 10 (Mus musculus) (UniProt Q61831); test: JNK3 AlphaScreen Assay (AID 530); conditions: JNK3 lysate, c-Jun phosphorylation; series mostly up to 11.4 µM;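 further: kinase came from lysate of stimulated human HepG2 cells; signal reports phosphorylation of biotinylated GST-cJun 1-79 at Ser73 with 10 µM ATP; on the % scale 0 is the no-effect control and ±100 the full control effect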
Method in brief: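 Activity was read by AlphaScreen after JNK3-containing HepG2 lysate (cytokine pre-activated) phosphorylated biotinylated GST-cJun with 10 uM ATP at room temperature. Phospho-Ser73 cJun antibody with Protein-A acceptor beads provided detection.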

[9] = molecular target: 3',5'-cyclic-AMP phosphodiesterase 4B (Homo sapiens) (UniProt Q07343); test: qHTS Assay for Inhibitors of PDE-IV (AID 607; active means well fitted activation curve with a large enough effect in the main read-out, with a control signal flat, not every such curve was filed as active; further: % of control where 0% means no effect); conditions: HEK293 ACTOne CNG channel cells, membrane potential fluorescence; series mostly up to 22.9 µM
Chain of 3',5'-cyclic-AMP phosphodiesterase 4B (Homo sapiens) (Q07343 whole entry, looked up): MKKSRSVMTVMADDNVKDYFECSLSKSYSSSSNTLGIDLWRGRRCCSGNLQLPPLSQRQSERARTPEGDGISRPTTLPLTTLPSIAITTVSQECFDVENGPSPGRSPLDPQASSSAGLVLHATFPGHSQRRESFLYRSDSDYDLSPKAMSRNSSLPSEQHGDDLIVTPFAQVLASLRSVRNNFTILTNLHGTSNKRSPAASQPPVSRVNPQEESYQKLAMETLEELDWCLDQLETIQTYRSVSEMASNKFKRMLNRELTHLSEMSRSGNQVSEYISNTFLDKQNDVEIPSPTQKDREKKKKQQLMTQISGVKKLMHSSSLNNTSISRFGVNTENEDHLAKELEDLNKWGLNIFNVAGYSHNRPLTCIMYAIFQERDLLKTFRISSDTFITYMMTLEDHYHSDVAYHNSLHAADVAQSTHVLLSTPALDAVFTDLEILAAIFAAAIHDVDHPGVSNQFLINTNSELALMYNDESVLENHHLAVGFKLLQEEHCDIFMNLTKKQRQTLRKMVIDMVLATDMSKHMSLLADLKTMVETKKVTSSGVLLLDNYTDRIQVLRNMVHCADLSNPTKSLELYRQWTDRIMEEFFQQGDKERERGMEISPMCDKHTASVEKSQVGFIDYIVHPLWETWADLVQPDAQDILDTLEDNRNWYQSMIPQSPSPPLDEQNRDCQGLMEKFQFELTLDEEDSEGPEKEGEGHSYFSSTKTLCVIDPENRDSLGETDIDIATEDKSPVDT
Method in brief: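 Live HEK293 cells with a modified cyclic nucleotide-gated (CNG) channel report intracellular cAMP via membrane-potential dye fluorescence (ex 535/em 590 nm). Endogenous PDE-IV was targeted. Compounds were tested at up to 22.9 uM final; RO 20-1724 100 uM served as control.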

[10] = qHTS Assay for Identification of Small Molecule Agonists for Hypoxia Response Element Signaling Pathway (AID 914; active means well fitted activation curve with a large enough effect in the signal ratio, with a control signal flat, not every such curve was filed as active; the % refers to the signal ratio; further: % of control where 0% means no effect); conditions: ME-180 (cervical carcinoma) HRE-bla reporter, beta-lactamase ratio, CoCl2, 17 h; activation: hits give high values
Method in brief: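 AC50 values come from titration-series %Activity, taken as the 460/530nm ratio of CCF4 fluorescence (excitation 405nm). CellSensor HRE-bla ME-180 cells were treated 17 hours at 37 C with compound plus an EC50 level of CoCl2.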

[11] = molecular target: Cytochrome P450 3A4 (Homo sapiens) (UniProt P08684); test: qHTS Assay for Inhibitors and Substrates of Cytochrome P450 3A4 (AID 884; active means well fitted curve in the direction sought with a large enough effect; an effect the other way counts as inactive or inconclusive; further: on the % scale 0 is the no-effect control and ±100 the full control effect; nearly all actives have a fitted effect of over 50% in size); conditions: recombinant CYP3A4, Luciferin-PPXE luminescence; series mostly up to 57.1 µM
Chain of Cytochrome P450 3A4 (Homo sapiens) (P08684 whole entry, looked up): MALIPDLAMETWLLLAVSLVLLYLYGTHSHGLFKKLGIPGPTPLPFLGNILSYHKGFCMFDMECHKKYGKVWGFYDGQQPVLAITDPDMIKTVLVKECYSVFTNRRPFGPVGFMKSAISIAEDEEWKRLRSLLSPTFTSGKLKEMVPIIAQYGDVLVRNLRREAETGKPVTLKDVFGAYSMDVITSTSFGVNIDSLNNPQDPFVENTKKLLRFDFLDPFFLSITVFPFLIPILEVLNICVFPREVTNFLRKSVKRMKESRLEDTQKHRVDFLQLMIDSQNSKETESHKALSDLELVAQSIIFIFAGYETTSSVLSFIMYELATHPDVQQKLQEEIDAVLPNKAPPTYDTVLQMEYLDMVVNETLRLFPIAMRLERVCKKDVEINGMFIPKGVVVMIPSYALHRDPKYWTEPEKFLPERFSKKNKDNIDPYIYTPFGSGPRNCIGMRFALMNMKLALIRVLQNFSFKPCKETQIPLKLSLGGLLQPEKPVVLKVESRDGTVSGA
Method in brief: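 Luminescent readout of luciferin produced by CYP3A4 (20 nM) dealkylation of Luciferin-PPXE, 25 uM (its KM). NADPH-driven reaction ran 60 min at RT after 10 min compound preincubation; data scaled to 57 uM ketoconazole as 100% inhibition.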

[12] = molecular target: Cytochrome P450 3A4 (Homo sapiens) (UniProt P08684); test: qHTS Assay for Activators of Cytochrome P450 3A4 (AID 885; active means well fitted curve in the direction sought with a large enough effect; an effect the other way counts as inactive or inconclusive; further: nearly all actives have a fitted effect of over 65% in size; further: potency means the concentration at half of the fitted maximal effect); conditions: recombinant CYP3A4, Luciferin-PPXE luminescence, 60 min; series mostly up to 11.4 µM
Method in brief: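 Using 20nM recombinant human CYP3A4 in potassium phosphate (200mM), substrate Luciferin-PPXE at 25uM, luminescent luciferin detection followed a 60-min RT NADPH reaction; data scaled to 57 uM ketoconazole.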

[13] = molecular target: Cytochrome P450 2C9 (Homo sapiens) (UniProt P11712); test: qHTS Assay for Inhibitors and Substrates of Cytochrome P450 2C9 (AID 883; active means well fitted curve in the direction sought with a large enough effect; an effect the other way counts as inactive or inconclusive; further: on the % scale 0 is the no-effect control and ±100 the full control effect; nearly all actives have a fitted effect of over 60% in size); conditions: recombinant CYP2C9, luciferin-H luminescence, 60 min; series mostly up to 11.4 µM
Chain of Cytochrome P450 2C9 (Homo sapiens) (P11712 whole entry, looked up): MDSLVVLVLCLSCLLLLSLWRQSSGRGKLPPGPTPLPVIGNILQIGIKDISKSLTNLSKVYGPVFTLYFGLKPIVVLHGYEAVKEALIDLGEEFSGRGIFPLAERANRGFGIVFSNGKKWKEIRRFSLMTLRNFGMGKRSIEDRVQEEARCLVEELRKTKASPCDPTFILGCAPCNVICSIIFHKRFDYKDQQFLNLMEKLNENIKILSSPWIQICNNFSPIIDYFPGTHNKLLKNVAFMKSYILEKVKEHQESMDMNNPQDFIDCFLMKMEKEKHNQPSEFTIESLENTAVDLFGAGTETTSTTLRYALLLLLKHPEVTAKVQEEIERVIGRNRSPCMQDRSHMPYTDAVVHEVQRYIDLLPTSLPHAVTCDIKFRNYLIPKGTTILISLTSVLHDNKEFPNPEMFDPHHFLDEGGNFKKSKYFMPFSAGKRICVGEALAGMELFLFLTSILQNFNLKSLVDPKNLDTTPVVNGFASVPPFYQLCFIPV
Method in brief: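 Signal: luciferase luminescence reporting luciferin produced by CYP2C9. Conditions: 10nM enzyme, Luciferin-H 100uM at KM, 25mM KPO4, 37C, 60 min NADPH-driven reaction. Reference: 57uM sulphaphenazole as 100% inhibition.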

[14] = molecular target: Cytochrome P450 2D6 (Homo sapiens) (UniProt P10635); test: qHTS Assay for Inhibitors and Substrates of Cytochrome P450 2D6 (AID 891; active means well fitted curve in the direction sought with a large enough effect; an effect the other way counts as inactive or inconclusive;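 further: luciferin methyl ether substrate demethylated by CYP2D6 with NADPH regeneration; on the % scale 0 is the no-effect control and ±100 the full control effect; nearly all actives have a fitted effect of over 60% in size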); conditions: recombinant CYP2D6, luciferin-ME EGE luminescence; series mostly up to 11.4 µM
Chain of Cytochrome P450 2D6 (Homo sapiens) (P10635 whole entry, looked up): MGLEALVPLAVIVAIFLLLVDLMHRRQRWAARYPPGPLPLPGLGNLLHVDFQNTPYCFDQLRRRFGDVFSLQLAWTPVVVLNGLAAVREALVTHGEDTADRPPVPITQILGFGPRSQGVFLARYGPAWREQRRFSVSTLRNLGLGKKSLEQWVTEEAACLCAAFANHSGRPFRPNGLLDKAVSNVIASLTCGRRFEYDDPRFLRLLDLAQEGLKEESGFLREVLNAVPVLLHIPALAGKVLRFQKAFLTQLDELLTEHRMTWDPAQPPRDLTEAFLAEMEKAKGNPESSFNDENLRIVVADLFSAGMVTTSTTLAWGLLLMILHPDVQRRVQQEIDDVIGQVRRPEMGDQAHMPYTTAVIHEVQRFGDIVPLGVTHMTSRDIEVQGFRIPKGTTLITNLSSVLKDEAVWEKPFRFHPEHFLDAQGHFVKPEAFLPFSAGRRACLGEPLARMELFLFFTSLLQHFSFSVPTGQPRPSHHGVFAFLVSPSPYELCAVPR
Method in brief: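 Luminescent read-out of luciferin formed by 5 nM human CYP2D6 demethylating 30 uM Luciferin-ME EGE (Km level) over 60 min at room temperature after NADPH regeneration addition. Data normalized to full inhibition by 1.43 uM quinidine.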

[15] = molecular target: Cytochrome P450 2C19 (Homo sapiens) (UniProt P33261); test: qHTS Assay for Inhibitors and Substrates of Cytochrome P450 2C19 (AID 899; active means well fitted curve in the direction sought with a large enough effect; an effect the other way counts as inactive or inconclusive; further: on the % scale 0 is the no-effect control and ±100 the full control effect; nearly all actives have a fitted effect of over 60% in size); conditions: recombinant CYP2C19, luciferin-H EGE luminescence; series mostly up to 11.4 µM
Chain of Cytochrome P450 2C19 (Homo sapiens) (P33261 whole entry, looked up): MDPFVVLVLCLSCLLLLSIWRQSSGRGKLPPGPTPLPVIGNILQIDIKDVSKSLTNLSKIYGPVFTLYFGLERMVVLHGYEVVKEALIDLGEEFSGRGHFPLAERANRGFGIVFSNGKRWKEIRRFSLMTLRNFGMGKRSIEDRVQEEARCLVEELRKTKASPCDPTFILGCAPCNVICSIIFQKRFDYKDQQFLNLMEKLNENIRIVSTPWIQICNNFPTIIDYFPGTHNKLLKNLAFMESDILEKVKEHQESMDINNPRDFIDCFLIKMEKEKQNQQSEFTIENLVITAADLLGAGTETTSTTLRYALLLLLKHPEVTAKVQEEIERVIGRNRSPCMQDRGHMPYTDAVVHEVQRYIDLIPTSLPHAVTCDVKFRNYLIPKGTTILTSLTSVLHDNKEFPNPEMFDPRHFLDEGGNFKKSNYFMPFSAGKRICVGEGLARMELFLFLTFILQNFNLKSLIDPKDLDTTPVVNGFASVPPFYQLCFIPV
Method in brief: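 Signal comes from luciferase acting on luciferin released by CYP2C19-mediated hydroxylation of Luciferin-H EGE, 10uM (KM). Assay mix: 5nM enzyme, 50mM KPO4; 60 min at 37C with NADPH regeneration. Data normalized against 57uM ketoconazole.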

C/C(=N/S(=O)(=O)c1ccc(Cl)c(Cl)c1)OCC(C)(C)C
inactive: Potency [1] > 11.4 µM | activity change, negative = inhibition [2] 2.66% | Potency [3] | activity change, negative = inhibition [4] 20% | activity, negative = inhibition [5] 1.9% | Potency [6] > 46 µM | Potency [7] > 9.22 µM | Potency [8] | Potency [9] | activation [10] 8.96%

CC(=O)OCC(=O)[C@]12OC(C)(C)O[C@@H]1C[C@H]1[C@H]3CC=C4C[C@@H](O)CC[C@]4(C)[C@H]3CC[C@]12C
inactive: Potency [1] > 11.4 µM | activity change, negative = inhibition [2] 8.77% | Potency [3] | activity change, negative = inhibition [4] -9.45% | activity, negative = inhibition [5] 5.43% | Potency [6] > 46 µM | Potency [7] > 9.22 µM | Potency [8] | activity change, negative = inhibition [11] 69.9% [at 11.4 µM]
active: Potency [12] 3.16 µM

O=C(Nc1ccc2ncccc2c1)Nc1ccc2ncccc2c1
inactive: Potency [1] > 11.4 µM | activity change, negative = inhibition [2] -16.2% | activity change, negative = inhibition [3] -28.5% [at 2.29 µM] | activity change, negative = inhibition [4] 21.4% | activity, negative = inhibition [5] -14.3% | Potency [6] > 46 µM | Potency [7] > 9.22 µM | Potency [8] | Potency [9] | activation [10] -12.2%

OCCCNCc1ccccn1
inactive: Potency [1] > 11.4 µM | activity change, negative = inhibition [2] -3.7% | activity change, negative = inhibition [3] -20% [at 2.29 µM] | activity change, negative = inhibition [4] 5.11% | activity, negative = inhibition [5] 5.98% | Potency [6] > 46 µM | Potency [7] > 9.22 µM | Potency [8] | Potency [9] | activation [10] 12.2%

C[C@@]12CC(=O)[C@@H]3[C@@H](CCC4=CC(=O)CC[C@]43C)[C@@H]1CC=C2CC(=O)O
inactive: Potency [1] > 11.4 µM | activity change, negative = inhibition [2] -4.3% | Potency [3] | activity change, negative = inhibition [4] 23.5% | activity, negative = inhibition [5] 2.31% | Potency [6] > 46 µM | Potency [7] > 9.22 µM | Potency [8] | Potency [9] | activation [10] -1.62%

N=C(N)SCCSC(=N)N
inactive: Potency [1] > 11.4 µM | activity change, negative = inhibition [2] 5.54% | activity change, negative = inhibition [4] -2.2% | activity, negative = inhibition [5] 12.3% | Potency [6] > 46 µM | Potency [7] > 9.22 µM | Potency [8] | Potency [9] | activation [10] -2.21%
active: Potency [3] 2 µM

COC(=O)[C@]1(C)CCC(c2ccc(C)cc2)=C(CC(=O)O)C1
inactive: Potency [1] > 11.4 µM | activity change, negative = inhibition [2] -2.42% | activity change, negative = inhibition [3] -8.4% [at 2.29 µM] | activity change, negative = inhibition [4] -1.89% | activity, negative = inhibition [5] 2.79% | Potency [6] > 46 µM | Potency [7] > 9.22 µM | Potency [8] | Potency [9] | activation [10] 4.66%

CN(C)Cc1ccc(O)c(CN(C)C)n1
inactive: Potency [1] > 11.4 µM | activity change, negative = inhibition [2] 1.16% | Potency [3] | activity change, negative = inhibition [4] 4.31% | activity, negative = inhibition [5] 0.249% | Potency [6] > 46 µM | Potency [7] > 9.22 µM | Potency [8] | Potency [9] | activation [10] 2.88%

Cc1nc2cnc(N3CCOCC3)nc2n(Cc2cccs2)c1=O
active: Potency [3] 2 µM
inactive: Potency [1] > 11.4 µM | activity change, negative = inhibition [2] -18.4% | activity change, negative = inhibition [4] -3.19% | activity, negative = inhibition [5] -5.33% | Potency [6] > 9.22 µM | Potency [7] > 46 µM | Potency [8] | Potency [12]

O=C(O)/C=C\C(=O)Nc1ccccn1
inactive: Potency [1] > 11.4 µM | activity change, negative = inhibition [2] 1.01% | Potency [3] | activity change, negative = inhibition [4] 11.9% | activity, negative = inhibition [5] -1.9% | Potency [6] > 46 µM | Potency [7] > 9.22 µM | Potency [8] | Potency [9] | activation [10] 4.82%

CC1=N[C@@](C)(COC(=O)[C@]2(C)N[C@](C)(CO)CO2)COC1=O
inactive: Potency [1] > 11.4 µM | activity change, negative = inhibition [2] 0.84% | activity change, negative = inhibition [3] 6.9% [at 2.29 µM] | activity change, negative = inhibition [4] 9.08% | activity, negative = inhibition [5] 6.3% | Potency [6] > 46 µM | Potency [7] > 9.22 µM | Potency [8] | Potency [9] | activation [10] 5.98%

COc1ccc(-n2c(=O)c(C)nc3cnc(Nc4cccc(OC)c4)nc32)cc1
inactive: Potency [1] > 11.4 µM | activity change, negative = inhibition [2] -25.7% | activity change, negative = inhibition [4] 10.5% | activity, negative = inhibition [5] -24.1% | Potency [6] > 9.22 µM | Potency [7] > 46 µM | Potency [8] | Potency [12]
active: Potency [3] 15.8 µM

COc1ccc(CCCC(=O)O)c(C)c1
inactive: Potency [1] > 11.4 µM | activity change, negative = inhibition [2] 1.4% | Potency [3] | activity change, negative = inhibition [4] -4.8% | activity, negative = inhibition [5] -0.975% | Potency [6] > 46 µM | Potency [7] > 9.22 µM | Potency [8] | Potency [13] | activity change, negative = inhibition [11] -0.798% [at 11.4 µM] | Potency [14] | Potency [15] | activation [10] -8.35%

O=C(O)c1ccc(CNCc2ccccc2)cc1
inactive: Potency [1] > 11.4 µM | activity change, negative = inhibition [2] -3.63% | Potency [3] | activity change, negative = inhibition [4] -2.06% | activity, negative = inhibition [5] 15.5% | Potency [6] > 46 µM | Potency [7] > 9.22 µM | Potency [8] | Potency [9] | activation [10] 4.76%
